TRPV1 PAM = enhances activation of the human vanilloid receptor TRPV1 | Q8NER1 | TRPV1-expressing cells, Fluo-8 calcium influx, capsaicin EC20 potentiation | potentiation, % at 8.33 µM | 320,000 tested, 0.02% active; in the data active means potentiation above about 80%; inconclusive means between about 30% and that limit
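TRPV1-expressing cells were cultured overnight at 35.5C and loaded with Fluo-8 calcium dye for 40 to 90 min at room temperature. After a 10 s baseline, compound was added and calcium influx was read kinetically for 3 min (ex 480/em 520 nm).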
p53 reactivation = restores transcriptional activity of mutant p53 | H1299 p53-A138V BP100-luciferase reporter, luminescence, 24 h | Potency, µM (highest dose often 92.2 µM), most hits filed as activators | 320,000 tested, 0.063% active; active means well fitted activation curve with a large enough effect; inconclusive means small, poorly fitted or top-dose-only effect; inactive means no such curve, though single readings can be large or run the other way; further: nearly all actives have a fitted effect of over 45% in size
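p53-null H1299 cells stably carrying temperature-sensitive p53-A138V and a BP100-luciferase reporter were pinned with compounds (4-point, 1:5 series) and held 24 hrs at 37 deg C. Luminescence was read 10 min after detection reagent.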
TRPV1 ag = activates the human vanilloid receptor TRPV1 | 320,000 tested, 0.19% active | TRPV1-expressing cells, Fluo-8 calcium influx, agonist mode | Q8NER1 | activation, % at 8.33 µM; in the data active means activation above about 80%; inconclusive means between about 30% and that limit
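Fluo-8 calcium influx in TRPV1-expressing cells, kinetic read (ex 480/em 520 nm). Compound added and read 3 min for agonist activity, followed by capsaicin at EC20 final and 2 min further read for enhancement.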
ClpP mod = qHTS Assay for Activators of ClpP. AID 651965, 2013. purified B. subtilis ClpP, FRET peptide cleavage, 20 min. ATP-dependent Clp protease proteolytic subunit (Bacillus subtilis (strain 168)), P80244. 340,000 tested, 1.9% active. Potency, µM (highest dose often 57.5 µM); active means well fitted falling curve with a large enough effect; inconclusive means small, poorly fitted or top-dose-only effect; inactive means no such curve, though single readings can be large or run the other way; further: the source files actives as falling curves though it sought activators and does not explain the sign; nearly all actives have a fitted effect of over 65% in size
Target sequence (P80244 whole entry, looked up): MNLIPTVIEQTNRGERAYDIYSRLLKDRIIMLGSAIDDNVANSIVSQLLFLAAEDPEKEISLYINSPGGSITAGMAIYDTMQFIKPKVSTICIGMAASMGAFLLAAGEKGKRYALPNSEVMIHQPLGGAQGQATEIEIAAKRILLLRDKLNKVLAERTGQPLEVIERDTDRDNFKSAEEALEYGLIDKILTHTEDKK
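ClpP 10 microg/mL final, pH 8 Tris/KCl buffer with BSA, glycerol, Tween-20; compound pinned in; FRET-FV substrate; RT 20 min; Ex320/Em430; ΔFRET vs ADEP 5.8 microM, DMSO, no enzyme.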
hERG WT inh = KCNH2 (human, wildtype) channel inhibition; 340,000 tested, 0.37% active; Q12809; activity change, % at 1.84 µM; AID 720551; U2OS, BacMam KCNH2, thallium flux FluxOr; stronger effect = lower value;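 active means maximum activity change below -70%; inconclusive means maximum activity change between -70% and -50%; inactive means maximum activity change above -50%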
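U2OS cells were transduced with wild-type KCNH2 virus (2.03 x 10^8 / mL) for 4 h at room temperature, then cultured overnight at 37 C. Thallium flux was read with FluxOr dye. Rate constants were normalized to DMSO controls.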
KCNH2 3.1 block = inhibitors of human KCNH2 3.1 potassium channel isoform; U2OS KCNH2 3.1, thallium flux FluxOr; stronger effect = lower value; 340,000 tested, 0.95% active; activity change, % (tested at about 1.8 µM);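 active means maximum activity change below -70%; inconclusive means maximum activity change from -70% to -50%; inactive means maximum activity change above -50%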;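 further: thallium influx rate constant from kinetic fluorescence after stimulation buffer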
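FluxOr-based Tl+ influx in U2OS cells transduced with KCNH2 3.1 virus; rate constants normalized to DMSO controls.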
Numbers stand for hits; - = inactive; ? = inconclusive; . = not tested or not shown. Sampled rows, rich in hits. Any-hit rate of the full collection: about 2.6%.

SMILES	TRPV1 PAM	p53 reactivation	TRPV1 ag	ClpP mod	hERG WT inh	KCNH2 3.1 block
CC(C)OC(=O)CSc1nc(N)c(C#N)cc1C#N	-	-	?	.	-	-
CN(C)c1ccc(NC(=O)c2cccc([N+](=O)[O-])c2)c2ccccc12	-	.	83	.	-	-
O=C(c1ccc(Cl)cc1)N1CCC(O)(CSc2ccc(Cl)cc2)CC1	.	-	.	-	-	-89
CCOC(=O)NC1(C(F)(F)F)NC(=O)N(c2ccc(F)cc2)C1=O (stereo not drawn)	-	-	-	35.5µM	-	-
OCC1(Cc2ccc(Cl)cc2)CCN(CCCc2ccccc2)CC1	-	-	-	.	?	-89.2
Cc1ccc(OCC(=O)N2N=C(c3ccc(Cl)cc3)CC2c2ccco2)c([N+](=O)[O-])n1 (stereo not drawn)	-	-	-	.	-72	-91
COC(=O)c1ccc(COC(=O)CCc2nc(-c3ccccc3)c(-c3ccccc3)o2)cc1	-	-	-	31.6µM	-	-
CCOC(=O)C1=CCN(S(=O)(=O)c2ccccc2C)C1c1ccc(C)cc1 (stereo not drawn)	.	.	.	-	.	.
Cc1cccn2c(=O)c3cc(C#N)c(=O)n(Cc4cccnc4)c3nc12	-	-	-	2.82µM	-	-
CC(C)Cc1nc(NCCN2CCOCC2)c(C#N)c2c1COC(C)(C)C2	-	-	-	-	-	-
COC(=O)CSc1nc2sc3c(c2c(=O)n1-c1ccc(C)cc1)CC(C(C)C)OC3 (stereo not drawn)	.	.	.	-	.	.
COC(=O)c1c(-n2cnnn2)sc(C)c1C	-	-	-	22µM	-	-
COCCNC(=O)C1(C)CCN(C(=O)c2ccc3ccccc3n2)C1 (stereo not drawn)	.	.	.	-	.	.
Brc1c(-c2ccccc2)nc2n1Cc1ccccc1-2	-	?	-	-	-	-
C=CCn1c(-c2ccc(OC)cc2)nc2nc3ccccc3nc21	-	-	-	25µM	-	-
CC(C)CCSc1nc(N2CCOCC2)c2c(c1C#N)CC(C)(C)OC2	-	?	91.1	?	-	-
Cc1c(C(=O)N2CCCCC2)oc2ccc(Br)cc12	-	-	?	-	-	-
CC1C(=O)N(Cc2cn(CC3CCCCC3)nn2)CCS(=O)(=O)N1Cc1ccc(-c2ccc(Cl)cc2)cc1 (stereo not drawn)	.	.	.	-	-	-
Cc1cccc2c1-c1sc(C(=O)Nc3ccccc3N3CCN(C)CC3)cc1CO2	-	-	-	.	-	-71.4
CC(C)C(=O)Nc1nc(-c2ccc(S(=O)(=O)N3CCOCC3)cc2)cs1	-	-	-	32µM	-	-
COc1cc(Cl)c(C)cc1NC(=O)CNC(=O)Cn1ccc2ccccc2c1=O	.	.	.	-	.	.
Cc1ccc(C(=O)N/C(=C\c2ccccc2)C(=O)NCCCn2ccnc2)cc1	-	-	-	.	-125	-105
CCOCCCNC(=O)CN1C(=O)CSc2ccccc21	-	-	-	-	-	-71.8
COc1ccc(-c2nc(CS(=O)CC(=O)NCc3ccc(C)cc3)c(C)o2)cc1OC (stereo not drawn)	-	-	-	-	-	-
COC(=O)c1sccc1-c1ccc(/C=N/OCc2c(Cl)cccc2Cl)o1	.	-	.	5.01µM	-	-
SMILES	TRPV1 PAM	p53 reactivation	TRPV1 ag	ClpP mod	hERG WT inh	KCNH2 3.1 block
NC(=O)c1ccccc1N=Cc1cccnc1	.	.	.	.	-	-
O=C(C[n+]1cccc2cccc(O)c21)c1ccc(Cl)cc1	.	.	.	-	.	.
COc1ccc2[nH]c(C)c(CN3CCC(C)CC3)c(=O)c2c1	-	-	-	10µM	-	-
COC(=O)[C@@]12C[C@@H](CC(=O)NCC3CCCCC3)C(=O)N(Cc3cccc4ccccc34)C1=CCC(C)(C)C2	.	.	.	-	.	.
CCCOC1CCCN(C(=O)CCc2nnc(-c3ccc4c(c3)OCO4)o2)C1 (stereo not drawn)	-	?	-	20µM	-	-
O=C(NCC(c1cccnc1)N1CCN(Cc2ccccc2)CC1)C(=O)Nc1cccc(Cl)c1 (stereo not drawn)	.	.	.	-	.	.
COc1ccc2oc(=O)c(C(=O)NCc3cccnc3)cc2c1	-	-	-	28µM	-	-
Cc1ccc(C(=O)Nc2ccc3nc(SCC(=O)N4CCCc5ccccc54)sc3c2)cc1	.	.	.	20µM	.	.
CCCC(=O)N1CCN(c2ccc([N+](=O)[O-])cc2Cl)CC1	-	-	?	-	-	-
c1cc2c3c(c1)CCCN3CCC2	.	.	.	-	.	.
COc1ccc2nc(-c3ccccc3)nc(C3CCCCC3)c2c1	?	-	-	?	-	-
O=C(NCc1ccc(Cl)cc1)c1cc2cccc3c2n1CCS3	.	.	.	22µM	.	.
CCCCn1c2ccccc2c2nnc(SCC(=O)Nc3ccc(NC(C)=O)cc3)nc21	.	.	.	-	.	.
N=c1c2c(n(Cc3ccc(Br)cc3)c3c1CCC3)CCCC2	-	-	-	-	-	-78
O=C(NC1CCN(Cc2ccccc2)CC1)c1ccccc1	-	-	-	-	-	-
O=S1(=O)c2ccccc2N(Cc2ccccc2F)c2ccccc21	.	.	.	-	.	.
CCOc1ccc2c(c1)c(=O)c(C(=O)c1ccc(CC)cc1)cn2CC(=O)Nc1cccc(Cl)c1	.	.	.	-	.	.
Clc1nc(-c2ccccn2)nc2scc(-c3ccccc3)c12	-	11µM	-	28µM	-	-
CC(C)C1C(=O)N(Cc2cn(CCC3OCCO3)nn2)CCS(=O)(=O)N1Cc1ccc(-c2ccccc2Cl)cc1 (stereo not drawn)	.	.	.	-	.	.
O=C(Nc1ccc(N2CCCCC2)c(C(=O)O)c1)c1ccco1	-	-	-	-	-	-
Cc1ccc(C=Nc2ccccc2C(N)=O)cc1	-	?	-	32µM	-	-
CCOc1ncccc1C(=O)NCc1ccc(OC)cc1	-	-	-	-	-	-
Cc1nc(NCCO)c(C#N)c2c1COC(C)(C)C2	-	-	-	22.4µM	-	-
CC1CCCCC1NC(=O)CN1CCC(NC(=O)c2ccc([N+](=O)[O-])cc2)CC1 (stereo not drawn)	-	-	-	.	-	-
CN(C)c1ccc(/C=C/c2c[n+](C)cc3ccccc23)cc1	.	.	.	-	.	.
SMILES	TRPV1 PAM	p53 reactivation	TRPV1 ag	ClpP mod	hERG WT inh	KCNH2 3.1 block
CCc1nnc(SCc2nc(-c3ccccc3Cl)oc2C)c2cc3sc(C)cc3n12	.	.	.	-	.	.
CC1(C)OC(=O)NC1c1ccccc1 (stereo not drawn)	.	.	.	-	-	-
CCOc1ccccc1NC(=O)c1nc2nc(C)cc(C(F)F)n2n1	.	.	.	-	.	.
O=C(COC(=O)CC(c1ccccc1)c1ccccc1)NCc1ccccc1	-	-	?	-	-	-
Fc1ccccc1N1CC(c2ccccc2)C(c2cccs2)=N1 (stereo not drawn)	-	-	-	15.8µM	-	-
Cc1cnn(-c2cc(N/N=C/c3ccc(F)cc3)ncn2)c1	-	-	-	-	-	-
Cc1ccc(S(=O)(=O)N2CCN(C(=O)COC(=O)/C=C/c3ccc(OC(F)F)cc3)CC2)cc1	.	.	.	-	-	-
